# Source: PubChem BioAssay
# The sample as a whole holds a higher share of hits than the screen did.
# TbREL1 inh: TbREL1 inhibition, primary screen; TbREL1 RNA ligation, FRET fluorescence; P86926; 89,000 compounds, 0.49% hits; inhibition, % at 9.66 µM;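 active = inhibition above the mean inhibition across all screened compounds plus 3 SD, cut at about 11% in these data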
# Target sequence (P86926 whole entry, looked up): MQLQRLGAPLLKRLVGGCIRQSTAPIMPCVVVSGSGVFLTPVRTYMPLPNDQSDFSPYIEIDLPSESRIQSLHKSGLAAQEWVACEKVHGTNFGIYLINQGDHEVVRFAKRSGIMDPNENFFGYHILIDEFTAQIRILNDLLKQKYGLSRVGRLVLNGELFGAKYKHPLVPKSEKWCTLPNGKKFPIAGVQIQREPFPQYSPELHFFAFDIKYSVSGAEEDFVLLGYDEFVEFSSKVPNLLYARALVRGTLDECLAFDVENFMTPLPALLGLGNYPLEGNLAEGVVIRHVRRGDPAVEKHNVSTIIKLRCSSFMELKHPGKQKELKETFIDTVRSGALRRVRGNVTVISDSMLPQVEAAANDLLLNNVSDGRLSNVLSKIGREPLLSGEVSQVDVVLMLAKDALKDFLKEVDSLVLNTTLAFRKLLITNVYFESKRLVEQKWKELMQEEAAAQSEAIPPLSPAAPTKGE
# TbREL1 confirm: TbREL1 inhibition, confirmation | shares compounds with TbREL1 inh | TbREL1 RNA ligation, FRET fluorescence | inhibition, % at 9.66 µM | 390 compounds, 37% hits | AID 1117282;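 active = mean inhibition across replicates above a set limit taken from the earlier primary screen, cut at about 11% in these data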
# Hits are given with their value; – = inactive.
SMILES,TbREL1 inh,others
O=C(NCCc1ccccc1)OCc1cn(Cc2ccccc2F)nn1,–,
O=C(Cn1cnc2c(OCc3ccccc3)ncnc21)NCCN1CCOCC1,–,
COc1cc(C=Nn2c(-c3n[nH]c4c3CCC4)n[nH]c2=S)ccc1OCc1ccccc1,–,
Cn1c(Cc2cccs2)nnc1SCC(=O)Nc1ccc2c(c1)OCCO2,–,
O=C(c1ccccc1)c1ccc(N2CCOCC2)cc1,–,
O=C(CSc1nnc(-c2cccnc2)n1Cc1ccco1)Nc1ccc(Cl)c(Cl)c1,–,
COc1ccc(CN(C)CC(O)COC(c2ccc(OC)cc2)c2ccc(OC)cc2)cc1 (stereo not drawn),13,TbREL1 confirm=–
c1ccc(C2CCC3(CC2)CCC3NCc2cccs2)cc1 (stereo not drawn),–,
Cc1ccc(C(=O)C[n+]2cc(-c3ccc(C)cc3)n3c2CCCCC3)cc1,–,
COC(=O)c1cc(-c2ccc(F)cc2OCc2ccccc2)c(=O)n2c1CCC2,–,
CCOc1ccc(-n2c(SCC(=O)Nc3ccc4cn[nH]c4c3)nnc2-c2ccncc2)cc1,–,
O=c1c(-c2ccc(O)cc2)coc2cc(OC3OC(CO)C(O)C(O)C3O)cc(O)c12 (stereo not drawn),–,
CCC[C@H]1[C@@H](OC(=O)NCCc2c[nH]c3ccccc23)CC[C@@]23CCCN2C(=O)CCC[C@@H]13,–,
O=C1CC(c2ccc3c(c2)OCO3)N=C2N(Cc3ccc4c(c3)OCO4)C/C(=C/c3ccccc3)N12 (stereo not drawn),–,
O=C(Cc1ccccc1)NC1CCCc2c1cnn2-c1ccc(F)cc1F (stereo not drawn),11,TbREL1 confirm=–
O=C(Cn1nnc(-c2ccccc2F)n1)Nc1ccc(F)cc1F,–,
COc1ccc(Cn2ccc3ccc(-c4ccc5ccn(C(=O)c6cccc(OC)c6)c5c4)cc32)cc1,–,
COc1ccccc1CNC(=O)NCCCN1CCN(c2ccc(F)cc2)CC1,–,
O=C(O)c1ccc(N2C(=O)CSC2=S)cc1,–,
O=C(Cn1c(=O)c2cccn2c2cccnc21)NCCCN1CCN(c2ccc(Cl)cc2)CC1,–,
Cc1cc(C(=O)Nc2ccc(Cl)c(Cl)c2)n(-c2ccccc2)n1,–,
c1nc(NC[C@@H]2CCCO2)c2cc(-c3ccc4c(c3)OCO4)ccc2n1,–,
COc1ccc2nc(C)cc(NCc3cccc(C(F)(F)F)c3)c2c1,13,TbREL1 confirm=16
Cc1cc(C)c2sc(N(CCCN(C)C)C(=O)c3ccc(Br)s3)nc2c1,–,
Cc1ccc(-c2c[n+](Cc3ccc(Cl)c(Cl)c3)c3n2CCC3)cc1,13,TbREL1 confirm=–
SMILES,TbREL1 inh,others
O=C(N/N=C/c1ccccn1)c1cccs1,12,TbREL1 confirm=–
COc1ccc2nc(C)cc(Nc3ccccc3O)c2c1,–,
O=C(Nc1ccc(C(=O)NN2C(=O)c3ccccc3C2=O)cc1)c1ccccc1,–,
CCN1C(=NCCOC)N[C@@H](c2cccc(C(F)(F)F)c2)C(C(=O)OC)=C1C,–,
O=C(NC1CCCc2c1cnn2-c1ccc(F)cc1F)c1ccccc1 (stereo not drawn),–,
O=C(CSc1nnc(-c2ccccn2)n1-c1ccccc1)c1ccc(Cl)c(Cl)c1,–,
Clc1nssc1=Nc1nncs1,18,TbREL1 confirm=19
CCC[C@H]1[C@@H](NC(=O)c2cccc(Cl)c2)CC[C@@]23CCCN2C(=O)CCC[C@@H]13,–,
CCN(c1ccccc1)S(=O)(=O)c1ccc(C(=O)N(CCCN(C)C)c2nc3c(C)cccc3s2)cc1,13,TbREL1 confirm=11
COc1ccc(/C=C/C(=O)OCC(=O)c2ccc3c(c2)NC(=O)CO3)c(OC)c1,–,
O=C(C1CCCN(S(=O)(=O)c2ccccc2F)C1)N1CCN(Cc2ccccc2)CC1 (stereo not drawn),–,
COc1ccc(-c2nnc3n2N=C(c2cccc([N+](=O)[O-])c2)CS3)cc1,–,
O=Nc1c(O)n(Cc2ccccc2)c2ccccc12,–,
CCCc1nc2c(=O)n(C)c(=O)nc-2n(C)n1,61,TbREL1 confirm=86
COc1cc(NC(=O)C2CCCN(S(=O)(=O)c3ccccc3[N+](=O)[O-])C2)cc(OC)c1 (stereo not drawn),–,
c1ccc(Cn2c(SC3CCCCC3)nnc2-c2cccnc2)cc1,–,
Cc1nc(=O)c(-c2ccccc2)c(C)n1-c1ccc(C(=O)O)cc1,–,
C=CCn1c(COc2ccccc2)nnc1SCC(=O)Nc1ccc(Oc2ccccc2)cc1,–,
N#Cc1ccccc1S(=O)(=O)N1CCN(CC(O)CN2CCOCC2)CC1 (stereo not drawn),20,TbREL1 confirm=–
COc1ccc(-c2noc(CN(C)Cc3ccccc3)n2)cc1,–,
COc1cc(CNC(=O)C2CC2)ccc1OCc1ccccc1,–,
CC(C)(C)Sc1ccc(N)nc1,39,TbREL1 confirm=–
COc1cc(-c2oc3cc(O)cc(O)c3c(=O)c2O[C@@H]2O[C@H](COC3O[C@@H](C)[C@H](O)[C@@H](O)[C@H]3O)[C@@H](O)[C@H](O)[C@H]2O)ccc1O (stereo partly drawn),–,
